The values below come from ChEMBL document CHEMBL1201862, “PubChem BioAssay data set” (2004).

Several values for one entry are separate records, joined by “and”; a condition that tells them apart may be missing. Equal values may be shown once. Among all 400,000 compounds or so, about 2,100 (0.53%) were called active. Inconclusive results (about 14%) are left out. The rule behind the calls is not given here. Many of the other results were omitted from the sample, so actives are more common in it than they were.

For this assay, the target named is Ataxin-2 (Homo sapiens) (UniProt Q99700). Kind of assay: qHTS for Inhibitors of ATXN expression. Format: functional. A general note: In qHTS, concentration-response curves come from the screen itself.
Chain of Ataxin-2 (Homo sapiens) (Q99700 whole entry): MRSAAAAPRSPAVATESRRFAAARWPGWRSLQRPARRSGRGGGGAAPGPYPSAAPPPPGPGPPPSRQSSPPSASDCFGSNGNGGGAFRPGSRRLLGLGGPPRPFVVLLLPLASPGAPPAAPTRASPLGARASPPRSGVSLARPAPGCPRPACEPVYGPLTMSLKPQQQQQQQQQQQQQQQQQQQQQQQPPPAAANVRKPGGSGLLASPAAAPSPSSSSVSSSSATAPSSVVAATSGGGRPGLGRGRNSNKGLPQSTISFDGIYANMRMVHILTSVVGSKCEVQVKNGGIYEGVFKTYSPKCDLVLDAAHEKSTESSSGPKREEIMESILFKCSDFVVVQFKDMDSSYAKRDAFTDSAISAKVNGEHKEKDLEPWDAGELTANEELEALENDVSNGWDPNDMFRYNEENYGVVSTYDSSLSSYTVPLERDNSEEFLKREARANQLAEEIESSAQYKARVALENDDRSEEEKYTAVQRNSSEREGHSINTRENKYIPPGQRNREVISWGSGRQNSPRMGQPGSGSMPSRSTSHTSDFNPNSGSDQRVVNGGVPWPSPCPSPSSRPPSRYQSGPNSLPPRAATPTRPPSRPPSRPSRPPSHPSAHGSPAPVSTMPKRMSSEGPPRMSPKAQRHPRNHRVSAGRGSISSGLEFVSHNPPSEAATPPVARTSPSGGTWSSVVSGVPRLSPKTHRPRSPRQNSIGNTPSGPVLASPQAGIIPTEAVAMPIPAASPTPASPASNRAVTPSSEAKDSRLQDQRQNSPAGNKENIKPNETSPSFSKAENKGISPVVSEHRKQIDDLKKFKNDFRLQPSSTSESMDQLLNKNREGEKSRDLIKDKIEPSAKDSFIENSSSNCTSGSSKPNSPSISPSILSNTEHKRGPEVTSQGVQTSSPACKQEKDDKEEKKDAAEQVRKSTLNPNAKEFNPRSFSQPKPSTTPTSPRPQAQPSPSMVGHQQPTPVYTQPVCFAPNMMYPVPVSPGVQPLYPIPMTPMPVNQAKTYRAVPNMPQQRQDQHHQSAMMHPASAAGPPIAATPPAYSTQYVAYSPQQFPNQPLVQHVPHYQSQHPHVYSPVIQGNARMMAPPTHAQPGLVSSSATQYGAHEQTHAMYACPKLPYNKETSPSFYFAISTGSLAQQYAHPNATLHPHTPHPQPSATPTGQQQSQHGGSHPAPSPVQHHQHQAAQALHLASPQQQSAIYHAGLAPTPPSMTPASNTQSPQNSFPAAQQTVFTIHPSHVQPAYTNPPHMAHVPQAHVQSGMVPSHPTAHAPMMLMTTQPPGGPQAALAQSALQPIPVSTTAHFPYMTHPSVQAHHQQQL
As to `O=C1c2cccc3cccc(c23)N1Cc1ccc(F)cc1`, the Potency entry is “inactive”. In the case of `CCc1ccc(-c2cc(C(=O)NN3CCOCC3)c3ccccc3n2)s1` it was “inactive”; in that of `O=C(O)C1Sc2nc(O)sc2C2c3ccc(O)cc3OC(=O)C12` (stereo unspecified), “inactive”. In the case of `CCSc1ccccc1C(=O)Nc1nc(O)c2ccccc2n1` it was “inactive”; in that of `C=CCn1cc(/C=C/c2cc[n+](C)cc2)c2ccccc21`, “inactive”. In the case of `COc1ccc(C(=O)c2sc3nc4c(c(C(F)(F)F)c3c2N)CN(C(C)=O)CC4)cc1OC` it was “inactive”; in that of `O=C1C(=O)c2c(C(=O)c3ccccc3)coc2-c2ccccc21`, 35.5 µM (active); in that of `Cc1ccc(Cc2c(-c3ccccc3)nc3cc(C)ccn23)cc1`, 22.4 µM (active). `COc1ccc(OC)c(/C=C/C(=O)Nc2ccc(C(=O)OCCC(C)C)cc2)c1`: the Potency entry is “inactive”.

On to `Cc1cccc(N2CC(C(=O)Nc3ccc(S(=O)(=O)Nc4nccs4)cc3)CC2=O)c1C` (stereo unspecified), for which the Potency entry is “inactive”. In the case of `Cc1ccccc1NC(=O)COc1ccc(Br)cc1C`, the Potency result was “inactive”. In the case of `COc1ccc2nc(NN=C3C(=O)CC(C)(C)CC3=O)sc2c1`, the Potency was 33.6 µM (active). In the case of `COc1ccc(/C=N/n2c(S)nnc2COc2ccccc2)cc1OC` it was “inactive”. In the case of `O=C(NCc1ccccn1)C(=O)C1C(=O)Nc2ccccc21` (stereo unspecified) it was “inactive”; in that of `Nc1ccc2c3[nH]c4cc(N)ccc4cc-3nc2c1`, “inactive”. `CCOC(=O)CS(=O)(=O)c1nc(-c2ccc(F)cc2)cc(C(F)(F)F)n1`: the Potency is 31.6 µM (active). In the case of `O=c1c2ccccc2[nH]c(=S)n1Cc1ccc2c(c1)OCO2` it was “inactive”; in that of `CCOc1ccc(C2C(C(=O)Nc3ccccc3)=C(C)N=c3s/c(=C/c4cccc(OCC(=O)O)c4)c(=O)n32)cc1` (stereo unspecified), “inactive”. With `Cc1cc(C(=O)N/N=C/c2cccnc2)c2ccccc2n1`, the Potency entry was “inactive”.

`COC(C/C=C/C(=O)[C@H](C)OCc1ccccc1)OC`: the Potency was 39.8 µM (active).

As to `CCOCCCn1c(=N)c(C(=O)NC2CCCC2)cc2c(=O)n3cccc(C)c3nc21`, the Potency entry was “inactive”.

On to `O=C1C(Br)=Cc2cccc3cccc1c23`, for which the Potency entry is “inactive”. In the case of `CCC(=O)c1ccc(/C=C/c2nc3ccccc3n2C)o1` it was “inactive”; in that of `CCOc1ccc(-c2cnc3cccnn23)cc1`, “inactive”. In the case of `CCNc1nc2nc3ccc(C)cn3c(=O)c2cc1C(=O)NCC1CCCO1` (stereo unspecified) it was “inactive”. In the case of `COc1ccc2nc(N3CCC(C)CC3)c(C#N)cc2c1` it was “inactive”; in that of `O=C(NCCCN1CCN(c2ccc(F)cc2)CC1)c1ccc2nc(Cc3ccccc3)oc2c1`, 20 µM (active); in that of `Cc1c(Cc2ccccc2)c(=O)oc2c(C)c(OCC(=O)Nc3ccc(C#N)cc3)ccc12`, “inactive”.

For the molecule `FC(F)Oc1ccc(/C=N/NC(=S)Nc2cc(C(F)(F)F)ccc2Cl)cc1`, the Potency was 39.8 µM (active). In the case of `Nc1ccc(C(=O)N/N=C\c2ccc(OC(=O)c3ccccc3Cl)cc2)cc1` it was “inactive”; in that of `Cc1cccn2c(=O)c3cc(C(=O)O)n(C)c3nc12`, “inactive”. In the case of `COc1ccc(-c2c(C)c3ccc(O)cc3oc2=O)cc1` it was “inactive”; in that of `O=C1CSC(c2cccc([N+](=O)[O-])c2)N1C1CC2CCC1C2` (stereo unspecified), “inactive”. In the case of `O=[N+]([O-])c1ccc(S(=O)(=O)c2ccccc2)nc1` it was 5.62 µM (active); in that of `Cn1c(N)nc2nc(CCc3ccccc3)c(O)nc2c1=O`, “inactive”.

With `CCO/C(O)=C1\C(C)=Nc2sc(C(=O)c3ccc(C)cc3)c(N)c2C1c1ccc(C(=O)OC)cc1` (stereo unspecified), the Potency entry is “inactive”.

In the case of `CCCc1ccc(C(=O)NNc2cc(Cl)ccc2Cl)cc1`, the Potency entry is “inactive”.

With `CCOC(=O)c1sc(NC(=O)c2nc3nc(C)cc(C(F)F)n3n2)c(C(=O)OC)c1C`, the Potency entry was “inactive”. In the case of `C/C(=N\NC(=O)COc1ccccc1-c1ccccc1)c1ccccn1` it was 6.7 µM (active); in that of `O=C(c1ccccc1)N1N=C(c2ccccc2)CC1(O)C(F)(F)F` (stereo unspecified), “inactive”.

For `O=C(Cn1ncc(Cl)c(Cl)c1=O)N1CCc2ccccc21`, the Potency was 7.52 µM (active). In the case of `O=c1c(-c2nc3ccccc3s2)cccn1Cc1ccccc1` it was “inactive”. With `Cc1nnc(N/N=C/c2ccc(-c3ccc(Br)cc3)o2)n1N`, the Potency result was “inactive”. On to `Cc1cc(O)c(C(=O)/C=C/c2ccccc2)c(=O)o1`, for which the Potency entry was “inactive”.

Consider `COCc1cc(N2CCCC2)nc(-c2ccccc2)n1`, for which the Potency entry is “inactive”. On to `OCCNc1nc(Nc2ccc(Br)cc2)nc2ccccc12`, for which the Potency result is “inactive”.

For the molecule `CC(C)(C)NC(=O)CSc1nnc(NC(=O)CCc2ccccc2)s1`, the Potency entry is “inactive”.

As for `COc1ccc(-c2nnc(-c3ccc(F)cc3)o2)cc1`, the Potency result was “inactive”.

Turning to `[O-][n+]1onc2c1CCc1nnc(-c3ccccc3)cc1-2`, the Potency was 39.8 µM (active). With `COc1cccc(NC(=O)CN(C)C(=O)[C@@H]2CCCN2C(=O)c2cccs2)c1`, the Potency result was “inactive”. In the case of `COc1ccc(/C=C2/CCCC(CN(C)C)C2=O)cc1` (stereo unspecified) it was 13.4 µM (active); in that of `CC(=O)[C@]1(O)Cc2c(O)c3c(c(O)c2[C@@H](O[C@H]2C[C@H](N)[C@H](O)[C@H](C)O2)C1)C(=O)c1ccccc1C3=O`, 35.5 µM (active) and 20 µM (active); in that of `COC(CNC(=O)c1ccc2c3c(onc13)-c1ccccc1C2=O)OC`, 22.4 µM (active). In the case of `C=CCN=C(S)Nc1ccc(C(N)=O)cc1` it was “inactive”. In the case of `COc1cc2ccccc2cc1C(=O)Nc1ccc(O)cc1` it was “inactive”. Turning to `O=C1C(Nc2ccccc2)=C/C(=N/S(=O)(=O)c2cccs2)c2ccccc21`, the Potency is 8.91 µM (active). In the case of `CCc1ccc(OCC(O)CN2CCC(CN3C(=O)c4cccc5cccc(c45)C3=O)CC2)cc1` (stereo unspecified) it was 39.8 µM (active); in that of `S=C(NN=C(c1ccccc1)c1ccccn1)N(Cc1ccccn1)Cc1ccccn1`, 15.8 µM (active); in that of `CC(C)c1ccc(C2C(C#N)=C(N)Oc3c2oc(CO)cc3=O)cc1` (stereo unspecified), “inactive”. In the case of `Cc1c(C)n(Cc2ccccc2)c2ccc(C(=O)O)cc12` it was “inactive”; in that of `CCCCCC(=O)N1C[C@@H](n2cc(-c3ccc(F)cc3)nn2)[C@H](O)C[C@@H]1c1ccc(Cl)cc1`, 31.6 µM (active); in that of `COc1cc([N+](=O)[O-])cc(/C=C2/SC(=S)N(Cc3ccccc3)C2=O)c1O`, 20 µM (active). In the case of `O=C(COC(=O)/C=C/c1ccc(Br)o1)NC1CCCCC1` it was “inactive”; in that of `COc1ccccc1CCN1COc2c(cc3c(C)c(C)c(=O)oc3c2C)C1`, “inactive”.

For `Cc1c(CC(=O)NCC(=O)N[C@H](Cc2ccccc2)C(=O)O)c(=O)oc2cc(O)ccc12`, the Potency result is “inactive”. Turning to `CC(=O)Nc1ccc2c3c(cccc13)C(=O)N(c1ccccc1)C2=O`, the Potency result is “inactive”. In the case of `Cn1nnnc1SCCCNCc1cc(Br)ccc1OCc1ccccc1F` it was 25.1 µM (active).

With `CC(C)OCCCN(C)C1CCN(S(=O)(=O)c2ccc(-c3cc(C(F)(F)F)no3)s2)CC1`, the Potency entry was “inactive”. In the case of `CC[n+]1c(/C=C/c2ccc(OC(C)=O)c(OC)c2)ccc2ccccc21` it was 22.4 µM (active); in that of `Cc1nc2ccc(C(=O)Nc3cccc(OCC(=O)N(C)C)c3)cn2c1N(C)CC1CCCCC1`, 35.5 µM (active); in that of `CC(C)Cn1c(N)c(C(=O)NCC2CCCO2)c2nc3ccccc3nc21` (stereo unspecified), “inactive”. In the case of `Cn1c(=S)n(C)c2ccccc21` it was “inactive”; in that of `Cc1ccc2sc(N(CCCN(C)C)C(=O)c3ccc(Br)s3)nc2c1C`, 35.5 µM (active); in that of `Cc1nnc(Sc2cc(NCCO)c([N+](=O)[O-])c3nonc23)s1`, 28.2 µM (active). In the case of `O=C(c1cnn(-c2ccc(Cl)cc2)c1)c1ccccc1O` it was “inactive”.

For the molecule `CC1=NN(c2ccccc2)C(=O)C1/C=N/c1ccc(N(C)C)cc1` (stereo unspecified), the Potency result is “inactive”. Regarding `C=CCC[C@@H](Cc1ccc(F)cc1)C(=O)OC[C@@H]1CCCN1C(=O)[C@H](CC=C)CC(=O)N[C@H](CO)Cc1ccccc1`, the Potency was 35.5 µM (active). Consider `COc1ccc(S(=O)(=O)N2CCOCC2)cc1NC(=O)COc1cccnc1[N+](=O)[O-]`, for which the Potency result was “inactive”. In the case of `Cc1cccc(C(=O)NCCc2nc3ccccc3n2Cc2ccc(Cl)cc2)c1` it was 28.2 µM (active); in that of `CCOC(=O)C1=CN(CC2CCCO2)C=C(C(=O)OCC)C1c1ccccc1C(F)(F)F` (stereo unspecified), “inactive”; in that of `Cn1c(/C(C#N)=C(\O)c2ccc(Br)s2)nc2ccccc21`, “inactive”. In the case of `COc1ccccc1NC(=O)N(C)C[C@@H]1OCc2ccccc2-c2c(n(C)c3ccccc23)C(=O)N([C@H](C)CO)C[C@@H]1C` it was 35.5 µM (active); in that of `CC12CCC(=O)N1C(C(=O)N1CCN(S(=O)(=O)c3ccc(Br)cc3Cl)CC1)CS2` (stereo unspecified), “inactive”; in that of `Cc1ccc(C(=O)O)cc1-c1ccc(/C=C2\SC(=O)N(CC(=O)Nc3ccc4c(c3)OCO4)C2=O)o1`, “inactive”. In the case of `CCOCCCn1c(=N)c(C(=O)NC(C)c2ccccc2)cc2c(=O)n3cccc(C)c3nc21` (stereo unspecified) it was “inactive”; in that of `Clc1ccc(-n2nnnc2Sc2ncnc3sccc23)cc1`, 20 µM (active); in that of `CC(C)NC(=O)COCc1cc(-c2ccc3c(c2)OCO3)on1`, “inactive”.

On to `Cc1ccc(S(=O)(=O)NCCNc2ccc(Br)c(C)c2)cc1`, for which the Potency entry was “inactive”. In the case of `C=CCn1/c(=N/C(=O)c2sc3ccccc3c2Cl)sc2cc(S(N)(=O)=O)ccc21` it was 12.6 µM (active); in that of `CC(OC(=O)c1ccc(-n2cnnn2)cc1)C(=O)Nc1ccccc1[N+](=O)[O-]` (stereo unspecified), “inactive”. For `Cn1cc(C(=O)N/N=C/C(Br)=C/c2ccccc2)ccc1=O`, the Potency is 15.8 µM (active). Turning to `Cc1ccc2nc(Cn3cc(C(F)(F)F)cc(Cl)c3=O)cc(=O)n2c1`, the Potency entry is “inactive”. In the case of `O=C(O)C(=O)/C(=C\c1ccc(Cl)cc1)c1ccc2ccccc2n1` it was “inactive”; in that of `CCN(CCCNC(=O)c1cc2cc3ccc(OC)cc3nc2s1)c1cccc(C)c1`, 39.8 µM (active); in that of `CCOc1ccc2nc(NCCCNS(=O)(=O)c3ccc(C)cc3)c(C#N)cc2c1`, “inactive”. In the case of `Cc1nccn1CCN(C)Cc1cn(Cc2ccccc2)nc1-c1ccc2c(c1)OCO2` it was “inactive”. In the case of `Cc1cccc(-n2nnc(C(=O)N3CCc4ccccc4C3)c2N)c1` it was “inactive”; in that of `O=CN(c1ccccc1)c1ccc2ccccc2c1`, “inactive”; in that of `Cc1ccc(-c2nnn(CC(=O)N(c3cccc(F)c3)C(C(=O)NC(C)(C)C)c3ccco3)n2)o1` (stereo unspecified), “inactive”.

`CCn1cc(C2N3CC4(C)CN2CC(C)(C3)C4=O)c2ccccc21` (stereo unspecified): the Potency entry was “inactive”. Turning to `CCc1nnc(N/C=C2/C(=O)N(c3ccc(Cl)cn3)C(=O)c3ccccc32)s1`, the Potency result was “inactive”.
